Reference: PubChem BioAssay AID652126 (The Scripps Research Institute Molecular Screening Center, 2013)
The whole screen tested about 370,000 compounds, of which about 3,700 (1%) were called active. The entries come from a sample that favours actives as a whole. Values without a mark were called inactive.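 Rule for the calls: active = activation above the mean over all tested compounds plus 3 SD (cut at about 0.9% in these data); inactive = the rest.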

Tested on: Nuclear hormone receptor DAF-12 (Strongyloides stercoralis)
Assay: S. stercoralis DAF-12 nuclear receptor activators, primary screen, cell-based, luminescence, HEK293, GRIP1 co-expression, lit1-tk-luc (AID 652126);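 note: 0% = DMSO-only wells and 100% = 3 µM delta7-dafachronic acid wells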
Details: HEK293 ssDAF-12/GRIP1 lit1-tk-luc reporter, at 6.8 µM, active compounds read high, % of 3 µM dafachronic acid response

Question: For `Cc1ccc(C2=CCN(C)C(=O)N2c2ccc(Cl)cc2)cc1`, which activation is on record?
Answer: Its activation is -0.59%.

Question: With `Nc1nonc1C(=O)NCCc1ccccc1` as the compound, how does the activation read?
Answer: Its activation is -1.42%.

Question: `NC(=O)c1c(NC(=O)c2ccccc2)sc2c1CCCC2` was tested. Which activation did it give?
Answer: The activation was 2.15% (active).

Question: How did the activation turn out when `CC(CCN1CCC(C(O)(c2ccccc2)c2ccccc2)CC1)Oc1ccc(C(F)(F)F)cc1` (stereo not given) was run?
Answer: The activation was -0.69%.

Question: Which activation does the source give for `Cc1csc(SCC(=O)Nc2sccc2C#N)n1` here?
Answer: The activation was 0.96% (active).

Question: How did the activation turn out when `CCc1ccc(-c2nnn(Cc3nc4ccccc4s3)n2)cc1` was run?
Answer: Its activation is -0.71%.

Question: How did the activation turn out when `COc1ccc(C(=O)O)cc1S(=O)(=O)NC1CCN(Cc2ccccc2)CC1` was run?
Answer: The activation was -1.42%.

Question: Which activation does the source give for `CC(C)C(C#CC1CC1)N(Cc1ccc2c(c1)OCO2)C(N)=NC(=O)/C=C/c1cccc(C(F)(F)F)c1` (stereo not given) here?
Answer: Its activation is -1.84%.

Question: `C#CCN([C@H](C(=O)OC)C(C)CC)S(=O)(=O)c1ccccc1Br` (stereo not given in full) was tested. Which activation did it give?
Answer: The activation was -1.85%.

Question: Which activation does the source give for `CCOc1ccc(NC(=O)c2ccc(CSc3nnnn3C)cc2)cc1` here?
Answer: The activation was -1.09%.

Question: How did the activation turn out when `CN1C(=O)/C(=C\c2cc(Br)cs2)c2ccccc21` was run?
Answer: Its activation is 1.58% (active).

Question: Which activation does the source give for `CCN(CCNC(=O)C1=C(C)C(=O)OC12CCC(C)CC2)c1ccccc1` (stereo not given) here?
Answer: Its activation is 3.96% (active).

Question: For `COc1ccc(-n2c(SCC(=O)Nc3ccc4c(c3)OCCO4)nnc2-c2ccc(Cl)cc2)cc1`, which activation is on record?
Answer: Its activation is -1.63%.

Question: How did the activation turn out when `CCC(=O)Nc1ccc2nn(-c3ccc(F)cc3)nc2c1` was run?
Answer: The activation was 1.14% (active).

Question: `CCn1c(=O)n2n(c1=O)[C@@]1(C=C3CCCC[C@H]32)N=C(NC(=O)c2ccccc2)N(Cc2ccccc2)[C@H]1Cc1ccccc1` was tested. Which activation did it give?
Answer: Its activation is -1.66%.

Question: For `COc1cccc(N2CCN(CC(=O)N(C)Cc3ccc(F)cc3)CC2)c1`, which activation is on record?
Answer: The activation was -1.79%.

Question: Which activation does the source give for `Cc1ccc(CSc2nnc(SCC(=O)NN=Cc3cc(Br)ccc3F)s2)cc1` here?
Answer: The activation was -1.54%.

Question: `O=C(NCCc1ccc(C(F)(F)F)cc1)c1ccc2c(c1)OCO2` was tested. Which activation did it give?
Answer: Its activation is -1.42%.

Question: For `C=CCN1C(=O)[C@H](CC(=O)N2CCN(C(=O)OCC)CC2)[C@@]2(C(=O)OCC)CCCC=C12`, which activation is on record?
Answer: The activation was -0.45%.

Question: How did the activation turn out when `COc1ccc(-c2csc(C(O)c3cccc(Cl)c3)n2)cn1` (stereo not given) was run?
Answer: The activation was -1.06%.

Question: For `O=C(O)c1n[nH]nc1-c1ccccc1`, which activation is on record?
Answer: The activation was -1.32%.

Question: With `CCCCn1c(SCC(=O)NCC2CCCO2)nc2ccc(N3CCOCC3)cc2c1=O` (stereo not given) as the compound, how does the activation read?
Answer: The activation was -1.75%.

Question: With `C=CCn1c(=O)c(C(=O)Nc2ncccc2O)c(O)c2ccccc21` as the compound, how does the activation read?
Answer: The activation was -0.42%.

Question: `Cc1ccc(NC(=O)C2(N3CCC3=O)CCCCC2)cc1` was tested. Which activation did it give?
Answer: Its activation is -0.98%.

Question: How did the activation turn out when `COCCCNc1nc2ccccc2nc1NS(=O)(=O)c1ccc(F)cc1` was run?
Answer: The activation was -0.23%.
